The results in this text go back to the supplement of paper PMC4022240.

± gives the standard deviation.

Holding throughout (experiment): peptide microarray binding signal (635 nm), min-max normalized on array (fraction of array maximum); higher = stronger binding
What all share (conditions): peptide region: H3 20-32

The target in experiment [1] is T1, HaloTag-ATRX ADD domain (163-292).
T1 chain: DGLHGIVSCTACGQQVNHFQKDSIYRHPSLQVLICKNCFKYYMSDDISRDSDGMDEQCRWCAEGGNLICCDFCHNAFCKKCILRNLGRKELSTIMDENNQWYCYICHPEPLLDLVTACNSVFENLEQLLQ
Put shortly:
(§1)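 For each library, binding signal was taken as the triplicate-spot mean intensity and then min-max scaled. Spots of histone 13-mer peptide–cellulose conjugates on nitrocellulose, printed in triplicate with a Cy3 tracer, were probed for 1 h at 4°C with either biotin-labelled HaloTag reader fusions (10 nM to 1 μM) and streptavidin-Alexa Fluor 647 or rabbit histone antibodies (1:10,000 to 1:2,000) and anti-rabbit Alexa 647. Readout at 635 nm came from an Axon GenePix 4000B.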

The target of experiment [2] is HaloTag-ING2 PHD (mouse Ing2 200-280). Put shortly: as §1
For experiment [3], the target named is anti-H3K4me3 antibody ab8580. A digest of the protocol:
as §1

Experiment [4] concerns the target anti-H3K9me3 antibody ab8898. Put shortly: as §1
Where [5] appears, read: peptide modifications: H3K23me2 H3K27ac, binder concentration: 1:2,000 dilution.
Setting [6] is: peptide modifications: H3K23me2 H3K27ac, binder concentration: 1:10,000 dilution.
Where [7] appears, read: peptide modifications: H3K23me3 H3K27ac, binder concentration: 1:2,000 dilution.
[8] abbreviates: peptide modifications: H3K23me3 H3K27ac, binder concentration: 1:10,000 dilution.
[9] abbreviates: peptide modifications: H3K27me3 H3S28ph, binder concentration: 1:2,000 dilution.
Where [10] appears, read: peptide modifications: H3K27me3 H3S28ph, binder concentration: 1:10,000 dilution.
Where [11] appears, read: peptide modifications: H3K23me2, binder concentration: 1:2,000 dilution.
The mark [12] stands for this setting: peptide modifications: H3K23me2, binder concentration: 1:10,000 dilution.
Where [13] appears, read: peptide modifications: H3K27me2 H3S28ph, binder concentration: 1:2,000 dilution.
[14] abbreviates: peptide modifications: H3K27me2 H3S28ph, binder concentration: 1:10,000 dilution.
Where [15] appears, read: peptide modifications: H3R26cit H3K27ac, binder concentration: 1:2,000 dilution.
Where [16] appears, read: peptide modifications: H3R26cit H3K27ac, binder concentration: 1:10,000 dilution.
[17] abbreviates: peptide modifications: H3K27me3, binder concentration: 1:2,000 dilution.
Setting [18] is: peptide modifications: H3K27me3, binder concentration: 1:10,000 dilution.
The mark [19] stands for this setting: peptide modifications: H3K27me1 H3S28ph, binder concentration: 1:2,000 dilution.
[20] abbreviates: peptide modifications: H3K27me1 H3S28ph, binder concentration: 1:10,000 dilution.
The mark [21] stands for this setting: peptide modifications: H3K23me2 H3K27me2, binder concentration: 1:2,000 dilution.
Where [22] appears, read: peptide modifications: H3K23me2 H3K27me2, binder concentration: 1:10,000 dilution.
[23] abbreviates: peptide modifications: H3K27ac, binder concentration: 1:2,000 dilution.
Setting [24] is: peptide modifications: H3K27ac, binder concentration: 1:10,000 dilution.

Take LATKAARKSAPAT [H3 20-32 L A T Kme2 A A R Kac S A P A T]: the “peptide microarray binding signal” value was determined as 0.008464 ± 6.7e-05 in experiment [1] (peptide modifications: H3K23me2 H3K27ac, binder concentration: 50 nM); 0.01538 ± 0.00011 in experiment [1] (peptide modifications: H3K23me2 H3K27ac, binder concentration: 500 nM); 0.0514 ± 0.0022 in experiment [2] (peptide modifications: H3K23me2 H3K27ac, binder concentration: 10 nM); 0.0701 ± 0.0049 in experiment [2] (peptide modifications: H3K23me2 H3K27ac, binder concentration: 100 nM); 0.0156 ± 0.00055 in experiment [3] (setting [5]); 0.0145 ± 0.00025 in experiment [3] (setting [6]). In addition, the “peptide microarray binding signal” value in experiment [4] (setting [5]) is 0.0072 ± 0.0012; in experiment [4] (setting [6]) it was 0.00513 ± 0.00017.

Consider LATKAARKSAPAT [H3 20-32 L A T Kme3 A A R Kac S A P A T], for which the “peptide microarray binding signal” value was 0.00665 ± 0.00019 in experiment [1] (peptide modifications: H3K23me3 H3K27ac, binder concentration: 50 nM); 0.0131 ± 0.00029 in experiment [1] (peptide modifications: H3K23me3 H3K27ac, binder concentration: 500 nM); 0.0614 ± 0.0049 in experiment [2] (peptide modifications: H3K23me3 H3K27ac, binder concentration: 10 nM); 0.0929 ± 0.0012 in experiment [2] (peptide modifications: H3K23me3 H3K27ac, binder concentration: 100 nM); 0.18 ± 0.021 in experiment [3] (setting [7]); 0.218 ± 0.01 in experiment [3] (setting [8]). The results for the “peptide microarray binding signal” value in experiment [4] (setting [7]) and in experiment [4] (setting [8]) were 0.11 ± 0.011 and 0.042 ± 0.002, respectively.

Consider LATKAARKSAPAT [H3 20-32 L A T K A A R Kme3 Sph A P A T], for which the “peptide microarray binding signal” value in experiment [1] (peptide modifications: H3K27me3 H3S28ph, binder concentration: 50 nM) is 0.00618 ± 0.00025; in experiment [1] (peptide modifications: H3K27me3 H3S28ph, binder concentration: 500 nM), 0.0125 ± 0.00027; in experiment [2] (peptide modifications: H3K27me3 H3S28ph, binder concentration: 10 nM), 0.0171 ± 0.0012; in experiment [2] (peptide modifications: H3K27me3 H3S28ph, binder concentration: 100 nM), 0.037 ± 0.0095; in experiment [3] (setting [9]), 0.0312 ± 0.0057; in experiment [3] (setting [10]) it was 0.0191 ± 0.0066. The “peptide microarray binding signal” value in experiment [4] (setting [9]) turned out to be 0.104 ± 0.021; in experiment [4] (setting [10]), 0.0474 ± 0.0052.

For the molecule LATKAARKSAPAT [H3 20-32 L A T Kme2 A A R K S A P A T], the “peptide microarray binding signal” value came to 0.00671 ± 0.00021 in experiment [1] (peptide modifications: H3K23me2, binder concentration: 50 nM); 0.0138 ± 0.00038 in experiment [1] (peptide modifications: H3K23me2, binder concentration: 500 nM); 0.0263 ± 0.0081 in experiment [2] (peptide modifications: H3K23me2, binder concentration: 10 nM); 0.0536 ± 0.02 in experiment [2] (peptide modifications: H3K23me2, binder concentration: 100 nM); 0.00836 ± 0.0018 in experiment [3] (setting [11]); 0.0156 ± 0.0071 in experiment [3] (setting [12]). The “peptide microarray binding signal” value was 0.00609 ± 0.0003 in experiment [4] (setting [11]) and 0.00479 ± 0.00052 in experiment [4] (setting [12]).

LATKAARKSAPAT [H3 20-32 L A T K A A R Kme2 Sph A P A T]: the “peptide microarray binding signal” value in experiment [1] (peptide modifications: H3K27me2 H3S28ph, binder concentration: 50 nM) was found to be 0.00527 ± 0.00024; in experiment [1] (peptide modifications: H3K27me2 H3S28ph, binder concentration: 500 nM), 0.0144 ± 0.00043; in experiment [2] (peptide modifications: H3K27me2 H3S28ph, binder concentration: 10 nM), 0.0156 ± 0.00093; in experiment [2] (peptide modifications: H3K27me2 H3S28ph, binder concentration: 100 nM) it was 0.0272 ± 0.0025; in experiment [3] (setting [13]), 0.00985 ± 0.00073; in experiment [3] (setting [14]), 0.00508 ± 0.00053. The “peptide microarray binding signal” value in experiment [4] (setting [13]) is 0.00619 ± 0.0012; in experiment [4] (setting [14]), 0.0129 ± 0.0067.

For LATKAARKSAPAT [H3 20-32 L A T K A A Rcit Kac S A P A T], the “peptide microarray binding signal” value in experiment [1] (peptide modifications: H3R26cit H3K27ac, binder concentration: 50 nM) worked out at 0.00486 ± 0.00011; in experiment [1] (peptide modifications: H3R26cit H3K27ac, binder concentration: 500 nM), 0.0109 ± 0.00038; in experiment [2] (peptide modifications: H3R26cit H3K27ac, binder concentration: 10 nM), 0.0232 ± 0.0013; in experiment [2] (peptide modifications: H3R26cit H3K27ac, binder concentration: 100 nM), 0.0235 ± 0.0022; in experiment [3] (setting [15]) it was 0.0101 ± 0.00075; in experiment [3] (setting [16]), 0.00553 ± 0.0019. The entries for the “peptide microarray binding signal” value in experiment [4] (setting [15]) and in experiment [4] (setting [16]) were 0.00415 ± 0.0003 and 0.00288 ± 4.3e-05, respectively.

LATKAARKSAPAT [H3 20-32 L A T K A A R Kme3 S A P A T]: the “peptide microarray binding signal” value in experiment [1] (peptide modifications: H3K27me3, binder concentration: 50 nM) was 0.00602 ± 0.00022; in experiment [1] (peptide modifications: H3K27me3, binder concentration: 500 nM), 0.008 ± 0.00041; in experiment [2] (peptide modifications: H3K27me3, binder concentration: 10 nM) it was 0.0119 ± 0.00027; in experiment [2] (peptide modifications: H3K27me3, binder concentration: 100 nM), 0.0118 ± 0.00043; in experiment [3] (setting [17]) it was 0.0112 ± 0.0008; in experiment [3] (setting [18]), 0.00907 ± 0.0011. The “peptide microarray binding signal” value is 0.0533 ± 0.0049 in experiment [4] (setting [17]) and 0.0225 ± 0.0027 in experiment [4] (setting [18]).

Regarding LATKAARKSAPAT [H3 20-32 L A T K A A R Kme Sph A P A T], the “peptide microarray binding signal” value in experiment [1] (peptide modifications: H3K27me1 H3S28ph, binder concentration: 50 nM) turned out to be 0.00502 ± 0.00011; in experiment [1] (peptide modifications: H3K27me1 H3S28ph, binder concentration: 500 nM), 0.00762 ± 0.00035; in experiment [2] (peptide modifications: H3K27me1 H3S28ph, binder concentration: 10 nM), 0.0135 ± 0.00073; in experiment [2] (peptide modifications: H3K27me1 H3S28ph, binder concentration: 100 nM), 0.0189 ± 0.00035; in experiment [3] (setting [19]), 0.00485 ± 0.0004; in experiment [3] (setting [20]) it was 0.00519 ± 0.00023. In addition, the entries for the “peptide microarray binding signal” value in experiment [4] (setting [19]) and in experiment [4] (setting [20]) were 0.00263 ± 0.00013 and 0.00277 ± 0.00013, respectively.

As to LATKAARKSAPAT [H3 20-32 L A T Kme2 A A R Kme2 S A P A T], the “peptide microarray binding signal” value in experiment [1] (peptide modifications: H3K23me2 H3K27me2, binder concentration: 50 nM) worked out at 0.00511 ± 6.7e-05; in experiment [1] (peptide modifications: H3K23me2 H3K27me2, binder concentration: 500 nM), 0.00781 ± 0.00026; in experiment [2] (peptide modifications: H3K23me2 H3K27me2, binder concentration: 10 nM) it was 0.0143 ± 0.0011; in experiment [2] (peptide modifications: H3K23me2 H3K27me2, binder concentration: 100 nM), 0.0265 ± 0.003; in experiment [3] (setting [21]), 0.001114 ± 9.2e-06; in experiment [3] (setting [22]), 0.000799 ± 8.3e-06. Moreover, the entries for the “peptide microarray binding signal” value in experiment [4] (setting [21]) and in experiment [4] (setting [22]) were 0.000861 ± 5.4e-05 and 0.000692 ± 1.9e-05, respectively.

Regarding LATKAARKSAPAT [H3 20-32 L A T K A A R Kac S A P A T], the “peptide microarray binding signal” value in experiment [1] (peptide modifications: H3K27ac, binder concentration: 50 nM) stood at 0.00542 ± 6.7e-05; in experiment [1] (peptide modifications: H3K27ac, binder concentration: 500 nM), 0.00819 ± 0.00035; in experiment [2] (peptide modifications: H3K27ac, binder concentration: 10 nM) it was 0.013 ± 0.00049; in experiment [2] (peptide modifications: H3K27ac, binder concentration: 100 nM) it was 0.0498 ± 0.05; in experiment [3] (setting [23]) it was 0.00461 ± 0.00054; in experiment [3] (setting [24]), 0.00508 ± 0.00032. The “peptide microarray binding signal” value in experiment [4] (setting [23]) is 0.00281 ± 0.00022; in experiment [4] (setting [24]) it was 0.002652 ± 2.3e-05.
